Measured values reported in PubChem BioAssay AID1117359 (Southern Research Institute, 2015).
The whole screen tested about 1,500 compounds, of which about 460 (31%) were called active.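 The calls were made as follows: active = viability at or below 80% at any tested concentration, marking the compound as toxic; inactive = the rest.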 Not all results are given here. Results with a measured potency or affinity are listed apart.

Assay: viability loss in THP-1 monocytes – THP-1 cells, cytotoxicity control for Vif-APOBEC3G degradation inhibitor project, dose response (AID 1117359)
Details: THP-1 viability, CellTiter-Glo luminescence, 72 h; series mostly up to 40 µM

SMILES	outcome
CC(C)Cc1cc(C(=O)Nc2cccc(O)c2)no1	inactive
COc1ccc(S(=O)(=O)N2CCOC2CNC(=O)C(=O)NCc2ccccn2)cc1 (stereo not given)	inactive
Cc1csc(=O)n1CC(=O)OCC(=O)c1ccc(Br)cc1	inactive
O=C(O)/C=C/C(=O)NNc1ncnc2ccccc12	inactive
C=CCn1c(SCC(=O)c2c(N)n(C)c(=O)n(C)c2=O)nnc1-c1ccccc1F	inactive
COc1ccc(CNc2nc3ccccc3n2C)c(O)c1	inactive
COc1ccc2c(=O)c3c(=O)n(-c4ccc(C)cc4)c(-c4ccccc4)nc3oc2c1	inactive
O=[N+]([O-])c1ccc(N/N=C/c2ccc(O)c(O)c2O)c(S(=O)(=O)N2CCOCC2)c1	inactive
Cc1nnc(SCC(=O)N2CCN(c3ccccc3)CC2)n1C1CC1	inactive
CCOC(CCNC(=O)c1cn(C)c(=O)c2c1c1ccccc1n2C)OCC	inactive
O=CN/C=C/c1cc(O)ccc1O	inactive
Oc1ccc(/C=C/c2cnccn2)cc1	inactive
CC1CN(C(=O)COC(=O)Cc2ccc(Cl)cc2)CC(C)O1 (stereo not given)	inactive
CCN(CC(=O)Nc1c(F)cccc1F)C(=O)CSC(=S)N1CCCC1	inactive
O=c1[nH]c2ccccc2c(O)c1-[n+]1ccccc1	inactive
CCc1ccc2c(CN3CCC(C(=O)OC)CC3)cc(=O)oc2c1	inactive
Cc1ccc(CNC(=O)COc2ccc3c(c2)CCC3)cc1	inactive
CCn1c(SCC(=O)OC)nc2sc3c(c2c1=O)CCC3	inactive
Cc1cc(SCC(=O)NCCCN2CCCC2=O)nc2ccccc12	inactive
Cc1cc2c(c(=O)o1)C(c1ccc([N+](=O)[O-])o1)C(C#N)=C(N)O2 (stereo not given)	inactive
CC1CN(S(=O)(=O)c2cc(C(=O)NCc3ccncc3)ccc2Cl)CC(C)O1 (stereo not given)	inactive
CN(C)c1ccc(NC(=O)Nc2cccc(Cl)c2)cc1	inactive

SMILES	outcome
CCN(CC(=O)Nc1ccc(NC(C)=O)cc1)C(=O)C1CCCC1	inactive
COC(=O)C1CCN(c2ccc([N+](=O)[O-])cc2)CC1	inactive
C=CCc1c(C)nc2c(C(=O)O)cnn2c1C	inactive
CC1(C)CCC(=O)c2ccccc21	inactive
O=S(=O)(O)c1cc(O)c2cc(Nc3ccccc3)ccc2c1	inactive
Cn1cc(/C=C/C(=O)N2CCCC(C(=O)c3cccc(C(F)(F)F)c3)C2)cn1 (stereo not given)	inactive
CC1(C)C2CCC1(C)C(OC(=O)C[n+]1ccccc1)C2 (stereo not given)	inactive
CN1CCN(S(=O)(=O)Cc2ccc(Cl)cc2)CC1	inactive
CN1CCN(C2=C(Cl)C(=O)C(c3cnc(N4CCCCC4)s3)=C(Cl)C2=O)CC1	inactive
O=C1C(Cl)=C(N2CCCCC2)C(=O)C(Cl)=C1c1cnc(N2CCCCC2)s1	inactive
CN(C)c1ncc(C2=C(Cl)C(=O)C(N3CCCC3)=C(Cl)C2=O)s1	inactive
CCn1c(CNC(=O)Cc2ccc(OC)cc2)nnc1SCC(=O)Nc1ccc(C(=O)O)cc1	inactive
Cc1cc(O)c(Oc2cc(C)cc(O)c2O)c(O)c1	inactive
Cc1nc(NCc2ccccc2)c2cc[nH]c2n1	inactive
COc1ccc2c(c1)n([O-])c1c([n+]2=O)CCC1	inactive
CC(C)C(NC(N)=O)C(=O)NC1CCCCC1 (stereo not given)	inactive
CN(CC(=O)Nc1cccc(F)c1)C(=O)c1cc(-c2ccco2)nc2ccccc12	inactive
CCc1ccccc1NNC(=O)CCc1ccccc1	inactive
Cn1cnnc1SCC(=O)Nc1ncc([N+](=O)[O-])s1	inactive
C=C(C)C(=O)Nc1cccc(C2=NOC3(C2)C[C@@H](C(N)=O)N(C(=O)CCCCC)C3)c1 (stereo not given in full)	inactive
CCOC(=O)C1=C(COC(=O)/C=C/c2ccco2)NC(=O)NC1C (stereo not given)	inactive
Cc1ccc(NC(=O)CN2C(=O)N/C(=C/c3ccco3)C2=O)cc1	inactive

SMILES	outcome
C=CC1=C(C(=O)O)N2C(=O)C(NC(=O)Cc3ccccc3)C2SC1 (stereo not given)	inactive
Cc1cc(C(=O)NCCCN2CCCC2=O)no1	inactive
CCOC(=O)C1=C(c2ccccc2)NC(=O)NC1c1cc(Cl)c(O)c(OC)c1 (stereo not given)	inactive
Cc1nc(-c2noc(-c3ccccc3Cl)n2)c(C(F)(F)F)o1	inactive
COc1cccc(CC(=O)N2CCCC(CO)(Cc3ccc(F)cc3F)C2)c1 (stereo not given)	inactive
COc1ccc(/C=N/NC(=O)CN2CCN(Cc3ccccc3)CC2)cc1Br	inactive
O=C(COc1ccc([N+](=O)[O-])cc1)NC(C(=O)O)C(O)c1cccc([N+](=O)[O-])c1 (stereo not given)	inactive
COc1cc(NC(=O)CSCC(=O)N(C)C2CCCCC2)cc(OC)c1	inactive
O=C(O)COc1ccc2c(c1)O/C(=C\c1ccco1)C2=O	inactive
CC(C)(C)OC(=O)N1CCN(c2ccc([N+](=O)[O-])cc2)CC1	inactive
O=C(NC(=O)N1CCN(c2ccc([N+](=O)[O-])cn2)CC1)c1c(Cl)cccc1Cl	inactive
CCc1ccccc1NC(=S)N(Cc1ccc(OC)cc1)CC1CCC(C(=O)O)CC1 (stereo not given)	inactive
O=C(Cn1c(NCCO)nc2ccccc21)NCC(F)(F)F	inactive
COc1cc(C(=O)NNC(=S)NCc2ccco2)cc(OC)c1OC	inactive
Cc1ccc(C(=O)N/C(=C/c2cccnc2)C(=O)NCc2ccco2)cc1	inactive
Cc1ccc(C(CC(=O)NCc2ccco2)c2ccccc2)c(O)c1 (stereo not given)	inactive
O=C(O)CSc1c2c(nc3cc(C(=O)Nc4cccc(C(F)(F)F)c4)ccc13)CCC2	inactive
COc1cc(/C=C2/C(=O)c3cccc([N+](=O)[O-])c3C2=O)c(Br)cc1O	inactive
CCN(CC)c1ccc(NC(=O)CCS(=O)(=O)c2ccc(Br)cc2)c(C)c1	inactive
CCOC(=O)C(C)N1C(=O)S/C(=C\c2ccc(-c3ccccc3C(=O)O)o2)C1=O (stereo not given)	inactive
CNC[C@H](O)c1ccc(O)c(O)c1	inactive
CCN(CC)Cc1cc(O)c(CN(CC)CC)cc1O	inactive

SMILES	outcome
COc1cccc(NC(=O)CSc2nnc(-c3ccco3)c(-c3ccco3)n2)c1	inactive
CCOC(=O)CNc1nc2ccccc2n2c(C)nnc12	inactive
COc1cc(NCCCNC(C)C)c2nccc(C)c2c1	inactive
COc1cc(CC(=O)NCC(C)(C)N2CCOCC2)cc(OC)c1OC	inactive
C[C@H](NC(=O)c1ccco1)C(=O)Nc1cccc([N+](=O)[O-])c1	inactive
COc1ccc(OC)c(N2C(=O)[C@@H]3C(c4ccccc4Cl)=NO[C@@H]3C2=O)c1	inactive
CCN(C(=O)CN1CCN(c2ccc(O)cc2)CC1)c1c(N)n(Cc2ccccc2)c(=O)[nH]c1=O	inactive
COC1=C(Br)C(=O)c2nc(C)ccc2C1=O	inactive
CCOc1cccc(=O)c2c(C)n(CC(=O)c3ccccc3)c(C)c12	inactive
COc1ccc(CNS(=O)(=O)c2cc(Br)cc3c2N(C(C)=O)C(C)C3)cc1 (stereo not given)	inactive
Cc1[nH]n(-c2nc(-c3ccccc3F)cc(=O)[nH]2)c(=O)c1CCO	inactive
COc1cc2ccccc2cc1C(=O)N1CCN(c2ccccc2O)CC1	inactive
C/C(=N\Nc1ccc([N+](=O)[O-])cc1[N+](=O)[O-])c1cc2c(ccc3ccccc32)oc1=O	inactive
O=[N+]([O-])c1ccc2c(c1)S(=O)c1ccccc1-2 (stereo not given)	inactive
CC1=Nc2cccc3cccc(c23)N1	inactive
CCS(=O)(=O)N1CCN(C(=O)c2cccc3ccccc23)CC1	inactive
O=c1c(O)cccc2cc(O)c(O)c(O)c12	inactive
CC12CCC(C(=O)Nc3ccc(Br)cn3)(OC1=O)C2(C)C (stereo not given)	inactive
COc1ccc(S(=O)(=O)N2CCC(C(=O)NCc3cccnc3)CC2)cc1Cl	inactive
O=C(Nc1ccc(C(=O)N2CCOCC2)cc1)c1ccccc1[N+](=O)[O-]	inactive
O/C=c1\ccc2cccc3nc(C(F)(F)F)nc1c23	inactive
Cc1ccc(C)c(NC(=S)NCc2ccccc2)c1	inactive

SMILES	outcome
Cc1ccc(C(=O)NNS(=O)(=O)c2ccccc2[N+](=O)[O-])cc1	inactive
CN(C)c1ccc(N2C(=O)CSC2=S)cc1	inactive
CC(C)C(C)NC(=O)COc1ccc(S(=O)(=O)N2CCOCC2)cc1Cl (stereo not given)	inactive
O=C1CC(Nc2ccc(N3CCOCC3)cc2)C(=O)N1CCc1ccccc1 (stereo not given)	inactive
O=C(CNC(=O)c1ccc(Cl)cc1Cl)OCc1nnc(-c2ccccc2Br)o1	inactive
CCOC(=O)/C=C1\SC(C)C(=O)N1CC(=O)N(CCC#N)c1ccccc1 (stereo not given)	inactive
CC(C)CC(NC(=O)/C(=C/c1ccco1)NC(=O)c1ccc(Br)o1)C(=O)O (stereo not given)	inactive
CCC(C)(C)NC(=O)C(c1ccc(F)cc1)N(Cc1ccco1)C(=O)c1cnccn1 (stereo not given)	inactive
O=C(Cc1csc(N2CCOCC2)n1)N/N=C/c1ccc(O)c(O)c1O	inactive
O=C(CCN1CCN(c2ccccc2)CC1)N/N=C/c1ccc(O)c(O)c1O	inactive
CC1CCCN(CC(O)CN2CCN(CC(O)CN3CCCC(C)C3)C(C)C2)C1 (stereo not given)	inactive
COC(=O)c1ccccc1NC(=O)CCS(=O)(=O)c1ccc(Br)cc1	inactive
COc1cccc(NC(=O)CN(C)C(=O)CCCc2nc3ccccc3s2)c1	inactive
COC(=O)C1=C(O)/C(=C\c2ccc(CNC(=O)C(=O)Nc3ccc(C)c(C)c3)o2)N=C1C	inactive
Cc1cn(C2CCCCO2)c(=O)[nH]c1=O (stereo not given)	inactive
O=C(CCCN1C(=O)/C(=C\c2ccco2)SC1=S)Nc1ccc2ccccc2c1	inactive
CC(=C\c1ccco1)/C=C1/SC(=S)N(CC(=O)O)C1=O	inactive
COC(=O)c1ccccc1NC(=O)CNC(=O)c1ccc(OC)cc1	inactive
COc1ccc(NC(=O)c2cccnc2C(=O)O)c(OC)c1	inactive
O=C(O)c1c2c(nc3ccc(Cl)cc13)CCC2	inactive
COc1ccc(CNC(=O)c2sc3nc4c(c(C(F)(F)F)c3c2N)CCC4)cc1OC	inactive
Cc1ccc(C(c2nnnn2CC2CCCO2)N2CCN(C)CC2)cc1 (stereo not given)	inactive
